ELG1 repair inh: inhibitors of ELG1-dependent DNA repair in HEK293T cells. 2.3% of 330,000 active. AID 504467. HEK293T ELG1-luciferase reporter, luminescence, 16 h; DNA damage induced by 5-fluorouridine. Potency, µM (series often up to 46.1 µM), without a hit: top-dose activity change, negative = inhibition, actives largely listed as inhibitors; further: nearly all actives have a fitted effect of over 55% in size
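Overnight (16 hr) co-exposure of 2,000 cells/well to 5-fluorouridine and compound at 37 °C preceded detection. Luciferase was quantified via ONE-Glo luminescence; loss of signal denotes inhibition.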
RORgamma inh: ROR gamma (mouse) transcription inhibition; P51450; Drosophila S2 Gal4-RORgamma UAS-luciferase reporter, 20 h; Potency, µM (top dose mostly 53.6 µM), without a hit: at the top dose activity change, negative = inhibition, actives largely listed as inhibitors; 5.4% of 310,000 active; AID 2551; further: nearly all actives have a fitted effect of over 60% in size
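Stably transfected Drosophila Schneider cells are the test system, with ROR gamma fused to Gal4 and luciferase under UAS control; luminescence is read after 20 hr of 700 uM copper sulfate induction at ambient temperature.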
DT40 TDP1 CPT: DT40-hTDP1 cell growth loss with CPT. chicken DT40 Tdp1-/-;hTDP1 cells + 20 nM CPT, ATP luminescence, 48 h. AID 686979. 12% of 420,000 active. Potency, µM (series often up to 46.2 µM), for inactives: at the top dose activity change, negative = growth inhibition, usual class: inhibitors; further: nearly all actives have a fitted effect of over 55% in size
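Chicken DT40 Tdp1-/- cells stably complemented with human TDP1 were seeded at 400 cells/well in medium containing 20 nM camptothecin, exposed to pin-transferred compounds, and grown at 37 °C for at least 48 hr. Viability was read as ATP luminescence.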
ALOX12 inh: blocks human arachidonate 12S-lipoxygenase; Potency, µM (titrated, usually from 108 µM), inactives show top-dose activity change, negative = inhibition, most hits filed as inhibitors; purified 12hLO, xylenol orange hydroperoxide absorbance; AID 1671190; 1.1% of 580,000 active
Target sequence (P18054 whole entry, looked up): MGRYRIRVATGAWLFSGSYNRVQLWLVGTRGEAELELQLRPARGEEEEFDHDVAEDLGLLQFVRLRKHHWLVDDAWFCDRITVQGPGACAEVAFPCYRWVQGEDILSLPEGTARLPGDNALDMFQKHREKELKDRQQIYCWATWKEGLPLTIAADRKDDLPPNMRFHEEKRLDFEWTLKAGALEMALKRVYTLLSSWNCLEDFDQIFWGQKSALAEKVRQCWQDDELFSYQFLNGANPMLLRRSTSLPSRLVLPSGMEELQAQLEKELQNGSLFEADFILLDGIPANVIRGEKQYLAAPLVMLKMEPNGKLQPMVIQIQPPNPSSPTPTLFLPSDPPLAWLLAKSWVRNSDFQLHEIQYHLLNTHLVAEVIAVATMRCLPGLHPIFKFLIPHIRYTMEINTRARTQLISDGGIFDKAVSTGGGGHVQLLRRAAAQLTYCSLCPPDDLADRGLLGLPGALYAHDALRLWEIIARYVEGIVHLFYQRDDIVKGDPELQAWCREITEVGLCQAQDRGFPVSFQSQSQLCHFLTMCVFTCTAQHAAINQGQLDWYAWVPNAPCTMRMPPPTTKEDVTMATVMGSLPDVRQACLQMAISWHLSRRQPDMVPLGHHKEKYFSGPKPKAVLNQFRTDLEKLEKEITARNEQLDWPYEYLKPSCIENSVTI
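Hydroperoxide product was detected by ferrous iron/xylenol orange as the 573 to 405 nm absorbance ratio. Arachidonic acid at 40 uM (final) was turned over for 30 min at room temperature by 150 nM human 12hLO, pH 7.0 Hepes buffer, after 15 min compound preincubation.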
DT40 TDP1 no CPT: qHTS for Inhibitors of human tyrosyl-DNA phosphodiesterase 1 (TDP1): qHTS in cells in absence of CPT. DT40 Tdp1-/- hTDP1 cells, no CPT, ATP luminescence, 48 h. Potency, µM (highest dose often 46.2 µM), for inactives: at the top dose activity change, negative = growth inhibition, actives largely listed as inhibitors. 15% of 420,000 active; further: nearly all actives have a fitted effect of over 55% in size
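A cellular qHTS used chicken DT40 cells lacking endogenous Tdp1 but carrying stably transfected human TDP1. Compounds were applied without camptothecin, and cell growth kinetics were judged by ATP-dependent luminescence after ≥48 hr.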
Gal4-VP16 FLuc: Gal4-VP16 reporter inhibition counter-screen; 3.5% of 310,000 active; Drosophila S2 Gal4-VP16 UAS-luciferase, luminescence, 20 h; Potency, µM (series often up to 53.6 µM), for inactives: top-dose activity, negative = inhibition, usual class: inhibitors;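 further: Gal4-VP16 expression switched on by copper sulfate through the metallothionein promoter; nearly all actives have a fitted effect of over 50% in size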
* = called active by the depositor; ? = inconclusive; . = no result shown; [ ] = dose if it differs, or a comment. Shown are actives, neighbours in structure and some others; about 15% of the full set was active somewhere. The call rests on the fitted dose curve; in most records, active means well fitted curve in the direction sought with a large enough effect; inconclusive means small, poorly fitted or top-dose-only effect, or another doubt; inactive means no such curve, though single readings can be large; an effect the other way counts as inactive or inconclusive. On the % scale 0 is the no-effect control and ±100 the full control effect; potency means the concentration at half of the fitted maximal effect.

SMILES	ELG1 repair inh	RORgamma inh	DT40 TDP1 CPT	ALOX12 inh	DT40 TDP1 no CPT	Gal4-VP16 FLuc
COc1ccc(C(=O)N2CCC3(C2)C(=NC2CCCC2)NC(=O)N3c2cccc(OC)c2)cc1 (configuration not stated)	.	.	.	6%[6.33 µM]	.	.
Cc1cnccc1CN(C)Cc1cn(C)nc1-c1cccc(Cl)c1	12%	1%	?	0%	?	-5%
CC(C)c1nc(N2CCN(C(=O)C(=O)N3CCCC3)CC2)c(C#N)c2c1CCCC2	.	.	.	12%	.	.
COc1ccc(-c2csc(NC(=O)c3ccc(OCC(=O)N4CCOCC4)c(OC)c3)n2)cc1	16µM*	?	7.3µM*	-22%	10µM*	-6%
Cc1ccc(OCCOc2ccc(Br)cc2/C=C(/C#N)c2ccccc2)cc1	.	.	.	-5%	.	.
CN(CCc1ccccc1)CC[C@@H]1CC[C@H](O)[C@@H](C(=O)N(C)Cc2ccccc2)O1	.	.	.	0%[176 µM]	.	.
Cc1ccc(-c2nnn3c2nc(NC2CCC(C)CC2)c2ccccc23)cc1 (configuration not stated)	.	.	-12%	-20%	?	.
O=C(Nc1ccc(N2CCCCC2)c(S(=O)(=O)Nc2ccccc2Cl)c1)c1cccnc1	18µM*	.	-28%	?	?	.
Cc1noc(-c2ccn3c(CNC(=O)Cc4ccccc4Cl)nnc3c2)n1	.	.	.	3%	.	.
O=C(/C=C/c1cccc([N+](=O)[O-])c1)NC(=S)Nc1ccc(CN2CCOCC2)cc1	0%	13µM*	16µM*	-22%	18µM*	?
Cc1nc(-c2c3n(c(=O)n(CC#N)c2=O)CCCCC3)no1	.	.	.	3%	.	.
CCCN1CCCCC12Cc1ccccc1CN([S+](C)(=O)[O-])C2 (configuration not stated)	.	.	.	4%[6.33 µM]	.	.
COc1cccc(CNCC(O)(c2ccc(Cl)cc2)c2ccc(Cl)cc2)c1	?	?	23µM*	-2%	23µM*	?
O=S(=O)(NCc1nc2cccnc2n1Cc1ccccc1Cl)c1ccc2c(c1)CCCC2	.	.	?	-8%	16µM*	.
COc1ccc(-c2cc(C(F)(F)F)n3ncc(C(=O)NCC4CCCO4)c3n2)cc1 (configuration not stated)	?	6%[0.365 µM]	?	4%	?	.
O=C(C[n+]1cc(-c2ccc(Cl)cc2)n2c1CCCCC2)c1ccccc1	-2%	-14%	6.5µM*	0%	6.5µM*	-3%
COc1cc(C(=O)Nc2c(C(=O)O)[nH]c3ccc(Br)cc23)cc(OC)c1OC	13%	-14%	-4%	40µM*	-14%	-2%
CC(C(=O)Nc1ccc(OC(F)(F)F)cc1)N1CCN(c2ccc([N+](=O)[O-])c3cnccc23)CC1 (configuration not stated)	.	.	.	7%	.	.
CCCCN(CC)Cc1ccc(CNC(=O)Nc2ccc(Cl)cc2)o1	-15%	4%	3.3µM*	?	5.8µM*	0%
CC1CCc2nc(/C(C#N)=C/c3cccnc3)sc2C1 (configuration not stated)	?	-11%	21µM*	-3%	?	11%
CN(CC(=O)Nc1ccc(OC(F)(F)F)cc1)S(=O)(=O)c1ccc2c(c1)CCC(=O)N2	.	.	?	-1%	12µM*	.
Cc1cc(C)nc(/N=C(\N)Nc2ccc(C)c([N+](=O)[O-])c2)n1	0%	2%	10µM*	-3%	13µM*	-1%
O=C(c1c(F)cccc1F)N1CCC(OC2CCN(Cc3ccccc3)CC2)CC1	.	.	.	13%	.	.
CC(C)(C)c1ccc(NC(=S)NCCc2ccccn2)cc1	?	0.5µM*	?	0%	?	?
COc1ccc2[nH]c3c(c2c1)CCNC31CCN(C(=O)c2cnn(C)c2)CC1	.	.	.	4%	.	.
SMILES	ELG1 repair inh	RORgamma inh	DT40 TDP1 CPT	ALOX12 inh	DT40 TDP1 no CPT	Gal4-VP16 FLuc
COc1ccc(CC(=O)N2CCCC(c3ccc(C(=O)O)cc3)C2)c(OC)c1 (configuration not stated)	.	.	.	29%	.	.
C=CCOC1=CS(=O)(=O)N(Cc2ccc(Br)cc2)c2ccc(Br)cc21	-12%	.	16µM*	-27%	?	.
CCNc1c(NC(=O)c2cc(OC)cc(OC)c2)c(=O)oc2ccccc12	.	.	.	-52%	.	.
O=C1NCCCCCCN(S(=O)(=O)Cc2ccccc2F)[C@H]2CCC[C@@H]12	.	.	.	26%	.	.
Cc1c(-c2ccccc2)nc2ccccc2c1C(=O)NC1CC1	.	.	.	-3%	.	.
CCOc1cc(/C=C2/C(=N)N3C=CSC3=NC2=O)ccc1OCCCOc1ccccc1C	?	-71%	10µM*	18%	8.2µM*	?
C[C@@H]1CN([C@H](C)CO)S(=O)(=O)c2ccc(Br)cc2O[C@@H]1CN(C)Cc1ccc(C(=O)O)cc1	.	.	-7%	-5%	-4%	.
Cc1nc(N2CCN(Cc3ccccc3)CC2)c(C#N)c2c1COC(C)(C)C2	7.3µM*	?	?	-4%	26µM*	-14%
CCOC(=O)c1ccc(-c2ccc(/C=C(\C#N)C(=O)Nc3cccc(C)c3)o2)cc1	.	.	.	-13%	.	.
O=C(c1ccc2ncsc2c1)N1CCN(c2nc3ccc(F)cc3s2)CC1	.	.	.	1%	.	.
Cn1nc([N+](=O)[O-])nc1S(C)(=O)=O	?	5µM*	4.6µM*	-3%	4.6µM*	?
Cn1cc([N+](=O)[O-])c(C(=O)N(Cc2ccccc2)Cc2ccccc2)n1	5%	2%	?	4%	26µM*	-1%
Cc1ccc(C)c(N(C(=O)Cn2nnc3ccccc32)C(C(=O)NC(C)(C)C)c2ccsc2)c1 (configuration not stated)	?	9%	23µM*	-18%	?	-17%
CC(=O)N1c2ccc(S(=O)(=O)NCCC(=O)Nc3ncccc3C)cc2CC1C (configuration not stated)	11%	-3%	-17%	0%	18%	-10%
CCOc1ccc2nc(NC(=O)c3ccc(OCC4CCCO4)cc3)sc2c1 (configuration not stated)	?	?	4.1µM*	-12%	5.8µM*	?
COc1ccc(CNC(=O)[C@@H]2CCC[C@@H](NCc3cccc(Cl)c3)CN(C)C(=O)C2)cc1	.	.	.	7%	.	.
CCC(=O)Nc1ccc2nc(SCc3ccc(C)cc3)sc2c1	.	.	-26%	-24%	?	.
O=C1CCc2cc(NS(=O)(=O)c3ccc(F)cc3)cc3c2N1CCC3	17%	.	?	-29%	?	.
Cc1cccc(NCc2ccc(O)c3ncccc23)c1C	8%	7.9µM*	?	5.6µM*	15µM*	?
C=Cn1cc[n+](CC(=O)c2cccs2)c1	7%	6%	10%	0%	-13%	-8%
CC(c1ccccc1)N(C)C(=O)CSc1cc(C(=O)NC2CC2)c2ccccc2n1 (configuration not stated)	.	.	.	2%	.	.
CCN1C2=NCCCN2c2ccccc21	-3%	-6%	-5%	0%	-18%	-2%
